This note sets out measurements from PubChem BioAssay (NCI).

Compounds without any hit were thinned out: in the full panel of roughly 83,000, 20% have a hit.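 Negative percent growth values reflect cell death: -40 means 40% of the cells present at the start died, and -100 means all died.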 Values without a mark were called inactive. Active and inactive are the calls of the source.

The subject of the assay is SN12C renal. The assay can be described thus: NCI-60 one-dose screen, 48 h (100 = growth as untreated, 0 = no growth, -100 = all killed). The following applies: 10 µM unless noted. As for the experimental part:
Growth inhibition of the SN12C human tumor cell line is measured as a screen for anti-cancer activity. Cells are grown in 96 well plates and exposed to the test compound for 48 hours. Compounds are tested at a single concentration, which is 10^-5 M for most compounds. The reported endpoint is percent growth (GI% or GIPRCNT), where numbers from 0 - 100% represent growth inhibition, and numbers from -100% - 0 represent cell death. For example, a value of 40 represents 60% growth inhibition. A value of 0 means no net growth occurred over the course of the experiment. A value of -40 indicates 40% of cells at the beginning of the experiment died by the end of the experiment. A value of -100 means all cells are dead at the end of the experiment.
NCI-60 Human Tumor Cell Lines Screen was performed using the standard one-dose NCI protocol, which is described in more detail at https://dtp.cancer.gov/discovery_development/nci-60/default.htm.
Compounds with GIPRCNT values below 10 were considered active. Activity score was based on GIPRCNT using the following formula: […]
Score is 0 for GIPRCNT values of 100 or above, 50 for GIPRCNT values of 0, and 100 for GIPRCNT values of -100.
Consider `COc1cc(CNC(=O)/C=C/C=C/c2ccc3c(c2)OCO3)ccc1OCc1cn(-c2ccc(Cl)c(Cl)c2)nn1`, for which the growth was 34.1%.

Turning to `CCCCCCCSc1ccc(C(=O)O)cc1`, the growth was 93.2%.

Turning to `NS(=O)(=O)Oc1ccc(NC(=O)C23CC4CC(CC(C4)C2)C3)cc1Cl`, the growth was 90.6%.

Consider `Nc1c(C(=O)c2ccccc2)nnc2ncnn12`, for which the growth is 101%.

Take `O=C(/C=C/c1ccccc1)c1ccc2ccccc2c1`: the growth was 99.7%.

Turning to `COc1cccc(-c2nc3sccn3c2-c2ccnc(NCCNS(=O)(=O)c3c(Cl)cccc3Cl)c2)c1`, the growth was 60.5%.

With `O=C1/C(=C/c2ccccc2[N+](=O)[O-])COc2ccc(O)c(O)c21`, the growth was -29.1% (active).

`NC(=O)c1c(NC(=O)c2ccc(C(F)(F)F)cc2Cl)sc2c1CCC(=O)C2`: the growth was -5.19% (active).

`C[N+](C)(C)CCOC(OCC[N+](C)(C)C)(c1ccccc1)c1ccccc1`: the growth is 99.9%.

On to `CCNCCNc1cc(-c2cccc(C(F)(F)F)c2)c(C#N)c2nc3ccccc3n12`, for which the growth was -47% (active).

On to `N=C(N)c1ccc(-c2ccc(-c3ccc(Cl)c(Cl)c3)o2)cc1`, for which the growth was -81% (active).

Take `Cc1ccc(NC(=O)C(Cl)Cl)cc1`: the growth was 98.9%.

In the case of `CN(C)c1ccc2cc(-c3ccc(Cl)c(Cl)c3)c(N)nc2c1`, the growth is 40.9%.

For `C=C1c2c(C)nn(-c3ccc(N)cc3)c2N(C)C23CC1C1(C)c4c(C)nn(-c5ccc(N)cc5)c4N(C)C(C)(CC12)C3` (stereo not given), the growth was 89.5%.

Consider `CCOC(=O)c1nnn(C(Cc2ccccc2Cl)C(=O)OCC)c1C` (stereo not given), for which the growth is 104%.

In the case of `COc1ccc(-c2cn(-c3cccc(C(=O)/C=C/c4cc(OC)c(OC)c(OC)c4)c3)c(=O)[nH]2)cc1`, the growth is 9.79% (active).

With `CC(=O)c1cc2c(o1)C(=O)c1ccccc1C2=O`, the growth was -81.2% (active).

Turning to `CCOc1cc(N)ccc1C(=O)NCCCN(CC)CC`, the growth is 98.5%.

Regarding `CCCCCCCCN(CCCCCCCC)C(=N)c1ccnc2ccccc12`, the growth was -57.8% (active).

On to `O=C(Nc1ccccc1Cl)OCCN1CCOCC1`, for which the growth is 98%.

For the compound `Oc1[nH]c2ccccc2c1/C=c1/cc2c(c(-c3ccc(F)cc3)n1)=Nc1ccccc1-2`, the growth was -0.749% (active).

As for `COC(=O)Nc1nc2ccc(C(=O)C3CC3)cc2[nH]1`, the growth was 19.7%.

In the case of `O=C(Oc1ccc[nH]c1=O)c1cc([N+](=O)[O-])cc([N+](=O)[O-])c1`, the growth is 107%.

Turning to `CCCCCCCC/C=C\CCCCCCCC(=O)Oc1cccc2cccnc12`, the growth was 88.9%.

On to `CN(C)CCC(O)(Cc1ccccc1)c1ccccc1` (stereo not given), for which the growth is 105%.

Take `C=C(CNCCc1ccc(O)cc1)[C@@H]1CC[C@]2(COC3CCCCO3)CC[C@]3(C)[C@H](CC[C@@H]4[C@@]5(C)CCC(N)C(C)(C)[C@@H]5CC[C@]43C)[C@@H]12` (stereo not given in full): the growth was -85.2% (active).

`CCCCOc1nc2ccc(Cl)cc2cc1/C=C/C(=O)/C=C1/CC(c2cc3cc(Cl)ccc3nc2OCCCC)Nc2ccccc2N1` (stereo not given): the growth was 91.8%.

As for `NC(=S)c1csc(CCNC(=O)c2ccccc2)n1`, the growth is 91.8%.

Regarding `CCCc1nc2ccccn2c1Nc1ccc(C(=O)NO)cc1`, the growth is 86.5%.

With `Cc1cn(C2CCCCC2)c(=O)[nH]c1=O`, the growth was 108%.

As to `CCN(CC)CCNc1ccc(C)c2sc3cc(C)ccc3c(=O)c12`, the growth is 53.8%.

Consider `Cc1ccc(S(=O)(=O)NN/C(N)=N\S(=O)(=O)c2cc(C)c(Cl)cc2SCc2ccccc2)cc1`, for which the growth is 101%.

On to `N#Cc1cnn2c(-c3ccc(Cl)cc3)nc(NC3CC3)nc12`, for which the growth was 98.9%.

For the compound `CSc1nc(N)c(CNC(C)c2ccccc2)c(=O)n1C` (stereo not given), the growth is 101%.

On to `CN1C[C@@H](c2ccc(Cl)cc2)[C@]2(NC(=S)N(c3ccc(F)c(Cl)c3)C2=O)[C@@]12C(=O)NC1C=CC(Cl)=C[C@H]12` (stereo not given in full), for which the growth was -63.2% (active).

As to `CCOC(=O)c1c(C)nc2c(c1N)/C(=C/c1cc(OC)c(OC)c(OC)c1)C(=O)N2c1ccc(OC)cc1`, the growth is 36.2%.

Regarding `CN1CCN(c2ccc3nc(/N=C/c4ccc5sc(-c6ccc([N+](=O)[O-])cc6)nc5c4)sc3c2)CC1`, the growth is 104%.

As to `CCCCCCN(CCCCCC)CC(O)c1cccc2ccc(Cl)cc12` (stereo not given), the growth was 72.8%.

As for `O=C1C2=C(CCN(Cc3ccccc3)C2)N2CCN=C2N1Cc1ccc(F)cc1F`, the growth was 28.8%.

Take `COc1ccc(Oc2nc(Nc3ccc(N4CCOCC4)nc3)ncc2NC(=O)c2cc(OC)cc(OC)c2)cc1`: the growth is 93.7%.
